Experimental data taken from PubChem BioAssay (EPA / NIEHS).
Activity calls are given as the source filed them. Rule for the calls: active = hit-call score of the fitted dose curve at least 0.9, where 1 is the maximum; inactive = score below 0.9.

Key:
Settings in all cases: mRNA level, 48 h; actives raise or lower the signal
MYC, MYC (gene 4609) = experiment: LTEA_HepaRG_MYC: Life Technologies and Expression Analysis (LTEA) Assay for MYC using HepaRG (AID 2283518)
In short: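 Differentiated HepaRG cells exposed 48 h in serum-free induction medium to 8 concentrations (top 100 uM, half-log steps; 0.5% DMSO), duplicate. MYC mRNA measured by Fluidigm qRT-PCR, normalized to ACTB, GAPDH, POLR2A; bidirectional fit versus DMSO.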

[1] = read-out: matrix metalloproteinase-3 (MMP3), MMP3 (gene 4314); experiment: LTEA_HepaRG_MMP3: Life Technologies and Expression Analysis (LTEA) Assay for matrix metalloproteinase-3 (MMP3) using HepaRG (AID 2283519)
In short: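 HepaRG, human; 48 h dosing, 8 conc. (max 100 uM, half-log), duplicate, 0.5% DMSO. Readout: MMP3 transcript by Fluidigm TaqMan qRT-PCR, ACTB/GAPDH/POLR2A-normalised. Gain or loss fitted vs DMSO.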

[2] = read-out: Paternally Expressed 10 (PEG10), PEG10 (gene 23089); experiment: LTEA_HepaRG_PEG10: Life Technologies and Expression Analysis (LTEA) Assay for Paternally Expressed 10 (PEG10) using HepaRG (AID 2283520)
In short: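 HepaRG, 48 h post-plating → serum-free induction medium → 48 h chemical exposure (duplicate, 8-pt, max 100 uM, half-log, 0.5% DMSO) → lysis in RLT → TaqMan qRT-PCR for PEG10, ACTB/GAPDH/POLR2A normalisation.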

[3] = read-out: Nuclear factor NF-kappa-B p105 subunit (Homo sapiens) (UniProt P19838); experiment: LTEA_HepaRG_NFKB1: Life Technologies and Expression Analysis (LTEA) Assay for Nuclear Factor Kappa B Subunit 1 (NFKB1) using HepaRG (AID 2283521)
In short: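 NFKB1 transcript was measured by TaqMan qRT-PCR on Fluidigm arrays, normalised to three housekeeping genes and fitted in both directions against 0.5% DMSO. HepaRG cells were dosed in duplicate for 48 h in serum-free induction medium, eight half-log steps from 100 uM.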

[4] = read-out: Protein phosphatase 2A (PPP2R4), PTPA (gene 5524); experiment: LTEA_HepaRG_PPP2R4: Life Technologies and Expression Analysis (LTEA) Assay for Protein phosphatase 2A (PPP2R4) using HepaRG (AID 2283522)
In short: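 Readout is PPP2R4 transcript level by microfluidic qRT-PCR after 48 h chemical treatment of human HepaRG liver cells. Concentrations spanned 100 uM downward in half-log steps; gain or loss of signal was fitted relative to DMSO.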

[5] = read-out: Phosphatase and tensin (PTEN), PTEN (gene 5728); experiment: LTEA_HepaRG_PTEN: Life Technologies and Expression Analysis (LTEA) Assay for Phosphatase and tensin (PTEN) using HepaRG (AID 2283523)
In short: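 Read-out is PTEN transcript level by multiplexed TaqMan qRT-PCR after 48 h chemical treatment of human HepaRG cultures in serum-free induction medium. Concentrations spanned 100 uM downward in half-log steps, 0.5% DMSO throughout; activity fitted in both directions against vehicle.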

[6] = read-out: solute carrier (SLC22A1), SLC22A1 (gene 6580); experiment: LTEA_HepaRG_SLC22A1: Life Technologies and Expression Analysis (LTEA) Assay for solute carrier (SLC22A1) using HepaRG (AID 2283524)
In short: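 HepaRG (human liver line), 48 h dosing in serum-free induction medium; 8 conc., half-log down from 100 uM, 0.5% DMSO vehicle, duplicates. Endpoint: SLC22A1 mRNA, qRT-PCR, housekeeping-normalized; gain/loss fit vs DMSO.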

[7] = read-out: Pyruvate Dehydrogenase Kinase 4 (PDK4), PDK4 (gene 5166); experiment: LTEA_HepaRG_PDK4: Life Technologies and Expression Analysis (LTEA) Assay for Pyruvate Dehydrogenase Kinase 4 (PDK4) using HepaRG (AID 2283525)
In short: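 In this multiplexed human HepaRG expression assay, cells are treated 48 h with test chemicals across an eight-point range starting at 100 uM. PDK4 mRNA changes, normalized to ACTB/GAPDH/POLR2A, are fitted in both directions relative to vehicle.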

[8] = read-out: NAD(P)H dehydrogenase [quinone] 1 (NQO1), NQO1 (gene 1728); experiment: LTEA_HepaRG_NQO1: Life Technologies and Expression Analysis (LTEA) Assay for NAD(P)H dehydrogenase [quinone] 1 (NQO1) using HepaRG (AID 2283526)
In short: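 HepaRG, 48 h post-plating → serum-free induction medium → test chemical 48 h (duplicate, 100 uM top, half-log x8, 0.5% DMSO) → RNA isolation → qRT-PCR, ACTB/GAPDH/POLR2A normalization; bidirectional curve fit vs DMSO baseline.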

[9] = read-out: Nuclear factor erythroid 2-related factor 2 (Homo sapiens) (UniProt Q16236); experiment: LTEA_HepaRG_NFE2L2: Life Technologies and Expression Analysis (LTEA) Assay for Nuclear factor erythroid 2-related factor 2 (NFE2L2) Transcription Factor using HepaRG (AID 2283527)
In short: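 Transcript level of NFE2L2 is the read-out, measured by microfluidic TaqMan qRT-PCR and normalized to three housekeeping genes. Human HepaRG cultures received test chemical for 48 h at up to 100 uM in half-log steps. Gain or loss of signal is fitted relative to 0.5% DMSO.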

[10] = read-out: succinate dehydrogenase complex iron sulfur subunit B (SDHB), SDHB (gene 6390); experiment: LTEA_HepaRG_SDHB: Life Technologies and Expression Analysis (LTEA) Assay for succinate dehydrogenase complex iron sulfur subunit B (SDHB) using HepaRG (AID 2283528)
In short: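 SDHB transcript level read by TaqMan qRT-PCR, housekeeping-normalised (ACTB, GAPDH, POLR2A), after 48 h chemical treatment of plated HepaRG cells; eight concentrations top 100 uM, half-log steps, 0.5% DMSO, duplicates; fitted both directions against DMSO.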

[11] = read-out: sulfotransferase 2A1 (SULT2A1), SULT2A1 (gene 6822); experiment: LTEA_HepaRG_SULT2A1: Life Technologies and Expression Analysis (LTEA) Assay for sulfotransferase 2A1 (SULT2A1) using HepaRG (AID 2283531)
In short: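 HepaRG human liver cells, 48 h exposure in serum-free induction medium to 8 half-log concentrations topping at 100 µM (0.5% DMSO), duplicate wells. SULT2A1 mRNA measured by TaqMan qRT-PCR, normalized to ACTB/GAPDH/POLR2A; bidirectional fit against DMSO.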

[12] = read-out: Transforming Growth Factor (TGFA), TGFA (gene 7039); experiment: LTEA_HepaRG_TGFA: Life Technologies and Expression Analysis (LTEA) Assay for Transforming Growth Factor (TGFA) using HepaRG (AID 2283532)
In short: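 HepaRG (human liver line), 48 h exposure, 8 conc. half-log down from 100 uM, 0.5% DMSO vehicle, duplicates; serum-free induction medium. TGFA mRNA by TaqMan qRT-PCR, ACTB/GAPDH/POLR2A normalization; gain/loss fit vs DMSO.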

[13] = read-out: Transforming Growth Factor (TGFB1), TGFB1 (gene 7040); experiment: LTEA_HepaRG_TGFB1: Life Technologies and Expression Analysis (LTEA) Assay for Transforming Growth Factor (TGFB1) Transporter using HepaRG (AID 2283533)
In short: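 Differentiated HepaRG cells exposed 48 hr in serum-free induction medium to eight half-log concentrations up to 100 uM (0.5% DMSO), duplicate; TGFB1 mRNA by TaqMan qRT-PCR normalised to ACTB, GAPDH, POLR2A; bidirectional fit against DMSO.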

TIMP1, TIMP1 (gene 7076) = experiment: LTEA_HepaRG_TIMP1: Life Technologies and Expression Analysis (LTEA) Assay for TIMP1 using HepaRG (AID 2283534);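 note: TaqMan qRT-PCR signal normalized to ACTB GAPDH and POLR2A housekeeping genes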
In short: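 Differentiated HepaRG cells exposed 48 h in serum-free induction medium, duplicates, eight half-log concentrations from 100 uM in 0.5% DMSO. TIMP1 mRNA by qRT-PCR normalized to ACTB, GAPDH, POLR2A; bidirectional fitting against DMSO.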

[14] = read-out: Tumor necrosis factor receptor 1 (TNFRSF1A), TNFRSF1A (gene 7132); experiment: LTEA_HepaRG_TNFRSF1A: Life Technologies and Expression Analysis (LTEA) Assay for Tumor necrosis factor receptor 1 (TNFRSF1A) using HepaRG (AID 2283535)
In short: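 Differentiated HepaRG cells in serum-free induction medium, exposed 48 h in duplicate to 8 half-log concentrations up to 100 uM in 0.5% DMSO. TNFRSF1A mRNA by Fluidigm TaqMan qRT-PCR, normalized to ACTB, GAPDH, POLR2A; bidirectional fit.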

[15] = read-out: Thyroid Hormone Responsive (THRSP), THRSP (gene 7069); experiment: LTEA_HepaRG_THRSP: Life Technologies and Expression Analysis (LTEA) Assay for Thyroid Hormone Responsive (THRSP) using HepaRG (AID 2283536)
In short: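 mRNA induction or loss relative to 0.5% DMSO vehicle was fitted bidirectionally across an eight-point curve whose highest exposure was 100 uM. Human HepaRG liver cells received chemicals in duplicate over 48 h before RNA extraction.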

[16] = read-out: UDP glucuronosyltransferase (UGT1A1), UGT1A1 (gene 54658); experiment: LTEA_HepaRG_UGT1A1: Life Technologies and Expression Analysis (LTEA) Assay for UDP glucuronosyltransferase (UGT1A1) using HepaRG (AID 2283538)
In short: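 Readout is UGT1A1 transcript level by qRT-PCR, normalized to three housekeeping genes, after 48 h chemical treatment of HepaRG cells. Concentrations ran from 100 uM down in half-log steps with 0.5% DMSO, and gain or loss relative to DMSO was fitted.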

[17] = read-out: UDP glucuronosyltransferase (UGT1A6), UGT1A6 (gene 54578); experiment: LTEA_HepaRG_UGT1A6: Life Technologies and Expression Analysis (LTEA) Assay for UDP glucuronosyltransferase (UGT1A6) using HepaRG (AID 2283539)
In short: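 Differentiated HepaRG cells, ~100,000/well, were exposed for 48 h in serum-free induction medium with 0.5% DMSO to 8-point half-log series topping at 100 uM, in duplicate. mRNA measured by Fluidigm TaqMan qRT-PCR, normalized to ACTB, GAPDH and POLR2A.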

Measured: outcome

Chain of Nuclear factor erythroid 2-related factor 2 (Homo sapiens) (Q16236 whole entry, looked up): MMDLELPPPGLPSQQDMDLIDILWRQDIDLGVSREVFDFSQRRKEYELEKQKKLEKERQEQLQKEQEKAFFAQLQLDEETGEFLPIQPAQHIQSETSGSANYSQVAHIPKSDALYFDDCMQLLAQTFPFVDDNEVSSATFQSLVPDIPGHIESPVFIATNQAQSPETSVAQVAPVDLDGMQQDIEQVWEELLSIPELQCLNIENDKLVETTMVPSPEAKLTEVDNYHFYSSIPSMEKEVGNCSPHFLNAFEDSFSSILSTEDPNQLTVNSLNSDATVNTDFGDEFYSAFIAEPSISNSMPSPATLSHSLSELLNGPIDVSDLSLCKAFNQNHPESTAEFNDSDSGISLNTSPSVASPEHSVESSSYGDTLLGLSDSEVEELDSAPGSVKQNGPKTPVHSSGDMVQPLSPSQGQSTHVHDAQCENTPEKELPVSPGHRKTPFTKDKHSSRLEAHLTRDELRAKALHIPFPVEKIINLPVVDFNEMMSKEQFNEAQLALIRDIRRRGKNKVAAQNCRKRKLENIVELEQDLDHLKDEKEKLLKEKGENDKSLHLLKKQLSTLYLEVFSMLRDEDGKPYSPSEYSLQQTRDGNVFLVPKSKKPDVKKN
Chain of Nuclear factor NF-kappa-B p105 subunit (Homo sapiens) (P19838 whole entry, looked up): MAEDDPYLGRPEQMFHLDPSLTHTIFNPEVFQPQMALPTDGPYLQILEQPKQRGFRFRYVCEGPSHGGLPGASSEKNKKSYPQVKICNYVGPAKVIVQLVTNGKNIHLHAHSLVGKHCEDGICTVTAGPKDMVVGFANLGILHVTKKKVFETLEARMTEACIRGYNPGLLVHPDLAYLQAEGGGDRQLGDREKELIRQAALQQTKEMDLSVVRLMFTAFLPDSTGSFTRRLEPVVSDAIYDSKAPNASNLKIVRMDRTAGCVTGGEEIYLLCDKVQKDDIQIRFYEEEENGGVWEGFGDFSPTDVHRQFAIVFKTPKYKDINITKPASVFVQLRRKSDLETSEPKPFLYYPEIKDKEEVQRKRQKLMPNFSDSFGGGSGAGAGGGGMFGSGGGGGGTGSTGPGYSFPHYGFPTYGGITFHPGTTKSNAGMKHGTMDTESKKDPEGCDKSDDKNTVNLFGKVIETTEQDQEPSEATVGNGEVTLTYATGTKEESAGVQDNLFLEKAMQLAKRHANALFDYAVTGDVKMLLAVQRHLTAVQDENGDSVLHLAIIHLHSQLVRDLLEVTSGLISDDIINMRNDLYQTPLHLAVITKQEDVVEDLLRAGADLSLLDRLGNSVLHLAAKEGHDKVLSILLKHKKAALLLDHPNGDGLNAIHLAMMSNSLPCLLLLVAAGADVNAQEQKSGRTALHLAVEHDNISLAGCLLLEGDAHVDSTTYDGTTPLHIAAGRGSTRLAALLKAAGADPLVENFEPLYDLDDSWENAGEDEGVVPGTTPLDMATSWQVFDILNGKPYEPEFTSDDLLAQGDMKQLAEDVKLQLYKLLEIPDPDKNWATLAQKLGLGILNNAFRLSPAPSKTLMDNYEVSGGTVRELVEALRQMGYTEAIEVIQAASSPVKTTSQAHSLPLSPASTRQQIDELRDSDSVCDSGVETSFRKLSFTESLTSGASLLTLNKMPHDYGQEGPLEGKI

OCCN(CCO)CCO
inactive: MYC, MYC (gene 4609) | [1] | [2] | [3] | [4] | [5] | [6] | [7] | [8] | [9] | [10] | [11] | [12] | [13] | TIMP1, TIMP1 (gene 7076) | [14] | [15] | [16] | [17]

N#Cc1cccnc1
inactive: MYC, MYC (gene 4609) | [1] | [2] | [4] | [5] | [6] | [7] | [8] | [9] | [10] | [11] | [12] | [13] | TIMP1, TIMP1 (gene 7076) | [14] | [15] | [16] | [17]

O=C(N[C@H]1CN2CCC1CC2)c1ccc2c(c1)OCCO2
inactive: MYC, MYC (gene 4609) | [1] | [2] | [4] | [5] | [6] | [7] | [8] | [9] | [10] | [11] | [12] | [13] | TIMP1, TIMP1 (gene 7076) | [14] | [15] | [16] | [17]

Cc1cc(C)cc(C)c1
inactive: MYC, MYC (gene 4609) | [1] | [2] | [3] | [4] | [5] | [6] | [7] | [8] | [9] | [10] | [11] | [12] | [13] | TIMP1, TIMP1 (gene 7076) | [14] | [15] | [16] | [17]
